Measured potencies and affinities stand elsewhere. The source made the active and inactive calls. The rule behind the calls is not given here.

The assay is described as follows: viability loss in CEM21 cells – cell-based, plate reader, dry powder, cytotoxicity control, dose response (AID 687026). The following applies: series mostly up to 35 µM; activity change, negative = cytotoxicity: at the top concentration.
`O=S(=O)(NCc1ccncc1)c1ccc2c(c1)OCCO2`: the “activity change, negative = cytotoxicity” value is -5.34% (inactive).

Regarding `CCCn1nc(C(=O)Nc2ccc3nc(N4CCOCC4)sc3c2)ccc1=O`, the “activity change, negative = cytotoxicity” value is -11% (inactive).

As for `COc1ccccc1CCNCc1ccc(OC)c(OCc2ccccc2)c1`, the “activity change, negative = cytotoxicity” value was -12.2% (inactive).

Turning to `CC1(C)CC(NC(=O)C(=O)Nc2ccc(Cl)cc2)CC(C)(C)N1`, the compound was called inactive.

Take `Cc1noc(C)c1S(=O)(=O)N(C)C[C@@H]1Oc2ccc(NC(=O)Nc3ccccc3)cc2CC(=O)N([C@@H](C)CO)C[C@@H]1C`: the “activity change, negative = cytotoxicity” value was -2.83% (inactive).

Regarding `Cc1noc(C)c1S(=O)(=O)Nc1cccc2c1O[C@H](CN(C)Cc1ccc(C(F)(F)F)cc1)[C@@H](C)CN([C@H](C)CO)C2=O`, the “activity change, negative = cytotoxicity” value was 4.39% (inactive).

With `CCOc1ccc(OCC)c(S(=O)(=O)NCc2ccncc2)c1`, the result was inactive.

With `C[C@H]1CCCCO[C@@H](CN(C)Cc2ccncc2)[C@@H](C)CN([C@@H](C)CO)C(=O)c2cc(NC(=O)Nc3ccccc3)ccc2O1`, the “activity change, negative = cytotoxicity” value was -4.58% (inactive).

Regarding `Cc1noc(C)c1S(=O)(=O)Nc1cccc2c1O[C@H](CN(C)Cc1ccc(C(F)(F)F)cc1)[C@H](C)CN([C@H](C)CO)C2=O`, the “activity change, negative = cytotoxicity” value is -7.43% (inactive).

`Cc1noc(C)c1S(=O)(=O)Nc1cccc2c1O[C@H](CN(C)Cc1ccc(C(F)(F)F)cc1)[C@@H](C)CN([C@@H](C)CO)C2=O`: the “activity change, negative = cytotoxicity” value was -1.88% (inactive).

Turning to `CCOc1ccc(S(=O)(=O)NCc2ccccn2)cc1`, the result was inactive.

As to `Cc1noc(C)c1S(=O)(=O)Nc1cccc2c1O[C@@H](CN(C)Cc1ccc(C(F)(F)F)cc1)[C@@H](C)CN([C@@H](C)CO)C2=O`, the “activity change, negative = cytotoxicity” value is -1.12% (inactive).

For `Cc1noc(C)c1S(=O)(=O)Nc1cccc2c1O[C@@H](CN(C)Cc1ccc(C(F)(F)F)cc1)[C@H](C)CN([C@@H](C)CO)C2=O`, the “activity change, negative = cytotoxicity” value was -0.13% (inactive).

Turning to `Cn1c(C(=O)N2CCN(c3nc4ccccc4s3)CC2)cc2sccc21`, the “activity change, negative = cytotoxicity” value was -4.66% (inactive).

On to `Cc1noc(C)c1S(=O)(=O)Nc1cccc2c1O[C@@H](CN(C)Cc1ccc(C(F)(F)F)cc1)[C@H](C)CN([C@H](C)CO)C2=O`, for which the “activity change, negative = cytotoxicity” value is 4.5% (inactive).

On to `COc1ccc(S(=O)(=O)NCc2ccncc2)cc1OC`, for which the “activity change, negative = cytotoxicity” value was -6.11% (inactive).

As to `CCCC#Cc1ccc2c(c1)O[C@@H](CN(C)S(=O)(=O)c1cccc(F)c1)[C@@H](C)CN([C@H](C)CO)S2(=O)=O`, the “activity change, negative = cytotoxicity” value was -4.86% (inactive).

As to `CC(=O)Nc1ccc(NC(=O)CN(c2ccc(C34CC5CC(CC(C5)C3)C4)cc2)S(C)(=O)=O)cc1`, the “activity change, negative = cytotoxicity” value is -30.8% (inactive).

As to `Cc1ccc(S(=O)(=O)N(C)C[C@@H]2Oc3ccc(NS(=O)(=O)c4c(C)noc4C)cc3CC(=O)N([C@H](C)CO)C[C@@H]2C)cc1`, the “activity change, negative = cytotoxicity” value is 0.887% (inactive).

Regarding `CCOc1ccc(S(=O)(=O)NCc2ccccc2)cc1`, the “activity change, negative = cytotoxicity” value was -11.5% (inactive).

Consider `CCOc1ccc(C)cc1S(=O)(=O)NCc1ccncc1`, for which the “activity change, negative = cytotoxicity” value was -8.49% (inactive).

For `CO[C@@H]1CN(C)C(=O)c2ccc(NC(=O)Nc3cccc(F)c3)cc2OC[C@@H](C)N(C(=O)Nc2cccc(F)c2)C[C@H]1C`, the “activity change, negative = cytotoxicity” value is -9.29% (inactive).

For the origin of these results see PubChem BioAssay AID687026 (Broad Institute, 2013).
